Anthrax LF prot – inhibitors of Bacillus anthracis lethal factor protease. multiplex microsphere protease cleavage assay, LF. P15917. inhibition, % at 10 µM. 360,000 tested, 0.12% active
Target sequence (P15917 whole entry, looked up): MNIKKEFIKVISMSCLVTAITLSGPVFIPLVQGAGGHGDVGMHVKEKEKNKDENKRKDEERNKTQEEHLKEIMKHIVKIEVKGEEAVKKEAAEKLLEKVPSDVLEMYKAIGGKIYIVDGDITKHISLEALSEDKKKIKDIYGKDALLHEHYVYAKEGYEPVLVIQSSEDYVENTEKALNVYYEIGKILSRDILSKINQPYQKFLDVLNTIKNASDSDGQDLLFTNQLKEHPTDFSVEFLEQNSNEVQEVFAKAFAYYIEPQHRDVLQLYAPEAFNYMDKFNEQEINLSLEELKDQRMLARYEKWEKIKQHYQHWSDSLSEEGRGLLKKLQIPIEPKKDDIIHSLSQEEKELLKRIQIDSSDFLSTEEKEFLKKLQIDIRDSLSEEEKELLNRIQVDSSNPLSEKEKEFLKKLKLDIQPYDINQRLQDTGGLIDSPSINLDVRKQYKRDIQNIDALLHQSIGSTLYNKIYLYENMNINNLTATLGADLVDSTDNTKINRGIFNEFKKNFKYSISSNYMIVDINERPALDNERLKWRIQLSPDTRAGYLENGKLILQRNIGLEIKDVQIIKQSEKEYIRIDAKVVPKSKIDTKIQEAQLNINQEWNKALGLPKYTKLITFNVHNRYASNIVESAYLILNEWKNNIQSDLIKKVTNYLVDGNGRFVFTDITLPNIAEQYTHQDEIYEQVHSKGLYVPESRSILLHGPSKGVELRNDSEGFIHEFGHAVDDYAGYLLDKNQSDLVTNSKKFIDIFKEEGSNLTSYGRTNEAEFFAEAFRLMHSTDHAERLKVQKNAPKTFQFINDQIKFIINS
Bead autofluor – counter-screen for toxin protease inhibitors: compound fluorescence; compound autofluorescence counterscreen, microsphere flow cytometry; hits give high values; fluorescence intensity (no concentration beside the values); 360,000 tested, 3.1% active; AID 624483; in the data active means fluorescence intensity above about 16000; inconclusive means no clear call, values can overlap the other calls
BoNT A protease – inhibitors of Botulinum neurotoxin A light chain protease | multiplex microsphere protease substrate cleavage, flow cytometry | inhibition, % at 10 µM | 360,000 tested, 0.17% active | AID 588499
BoNT-F LC inh – blocks Botulinum neurotoxin F light chain protease. Multiplex microsphere protease cleavage assay, flow cytometry. inhibition, % at 10 µM. 360,000 tested, 0.22% active. AID 588497; in the data active means inhibition above about 35%, passing the limit was not always enough; inconclusive means no clear call, values can overlap the other calls
PriA SSB inh – inhibitors of Klebsiella pneumoniae PriA binding to SSB C-terminal tail; AlphaScreen SSBct-PriA binding, biotinylated peptide; 430,000 tested, 0.6% active; inhibition, % at 33 µM; in the data active means inhibition mostly above about 37%, no sharp cut-off; inactive means mostly below about 20%
Of the large screens only hits and unclear results are named; the others gave an inactive call. Hits are enriched below; roughly 3.1% of the tested compounds scored in any of these assays. Unless noted, no stated cut-off is given here; in the data, active means inhibition above about 30%; inconclusive means no clear call, values can overlap the other calls; inactive means below that.

O=C(Nc1ccccc1C(=O)NCCCn1ccnc1)c1ccccc1	Bead autofluor 20501
O=C(NCc1ccc(F)cc1)c1cccc2c1C(=O)c1ccc(N3CCC(N4CCCCC4)CC3)cc1S2(=O)=O	none (no result: PriA SSB inh)
O=c1c2ccccc2cnn1-c1ccc(Br)cc1	none
CC(C)C(c1nnnn1C1CCCC1)N1CCc2ccccc21 (stereo not drawn)	Bead autofluor 17487
CC(C)N1CCC(CNS(=O)(=O)CCc2ccccc2)CC1	none (no result: Anthrax LF prot, Bead autofluor, BoNT A protease, BoNT-F LC inh)
CN(C)c1cc2c3ccccc3n(C)c2cc1N	PriA SSB inh 66
Cc1nc(-c2cccs2)sc1CNC(=O)C1CCC1	none (no result: Anthrax LF prot, Bead autofluor, BoNT A protease, BoNT-F LC inh)
COc1ccc(N2C(=O)C3C4C=CC(C4)C3C2=O)c(OC)c1 (stereo not drawn)	Bead autofluor 22210
O=S(=O)(c1ccc(Cl)cc1)N1CCC(n2cnc3cc(C(F)(F)F)ccc32)CC1	Bead autofluor 16517
Cc1cc(NC(=O)CSc2ccc3nnc(-c4ccc(F)cc4)n3n2)no1	none
O=C(NCCCn1nc(-c2ccccc2)ccc1=O)Nc1cccc(C(F)(F)F)c1	none (no result: Anthrax LF prot, Bead autofluor, BoNT A protease, BoNT-F LC inh)
Nc1ccc(Cl)c(N2CCCS2(=O)=O)c1	none (no result: Anthrax LF prot, Bead autofluor, BoNT A protease, BoNT-F LC inh)
O=[N+]([O-])c1cc(S(=O)(=O)Nc2cccc(C(F)(F)F)c2)ccc1-n1nnc2ccccc21	none
Cc1n[nH]c(C)c1C(=O)N1CCC(Oc2ccc(N(C)C)nn2)C1 (stereo not drawn)	none (no result: Anthrax LF prot, Bead autofluor, BoNT A protease, BoNT-F LC inh)
Cc1ccc(-n2c3c(c(=O)[nH]c2=O)C(C(F)(F)F)(C(F)(F)F)NC(=O)N3)cc1	Bead autofluor 16132
O=C(c1ccc(C(F)(F)F)cc1)c1c[nH]c(C(=O)NCCCn2ccnc2)c1	Bead autofluor 19564, BoNT A protease inconclusive
CCCC(=O)NC(c1ccc(OC)c(OC)c1)c1c(O)ccc2ccccc12 (stereo not drawn)	Bead autofluor 23446, BoNT A protease inconclusive
C=CCNC(=S)NNC(=O)c1ccccc1	none
CCCOc1ccccc1NC(=O)CC1Nc2ccccc2NC1=O (stereo not drawn)	Bead autofluor 21938
CC1CCN(C2=C(NS(=O)(=O)c3ccc(Cl)cc3)C(=O)c3ccccc3C2=O)CC1	none
CCCOc1c(OC)cccc1C1CC(=O)Nc2cc(OC)c(OC)c(OC)c21 (stereo not drawn)	none
COC(=O)c1ccc2c(=O)n(CC(=O)NCC(C)c3ccccc3)c(=S)[nH]c2c1 (stereo not drawn)	none (no result: Anthrax LF prot, Bead autofluor, BoNT A protease, BoNT-F LC inh)
CCc1ccnc(C(=O)Nc2nnc(CC)s2)c1	PriA SSB inh 103 (no result: Anthrax LF prot, Bead autofluor, BoNT A protease, BoNT-F LC inh)
COc1cccc(-c2nc(CS(=O)(=O)CC(=O)NCCc3cc(OC)ccc3OC)c(C)o2)c1	none
C=CCOc1ccccc1C1NC(=O)NC(C)=C1C(=O)NCc1ccccc1 (stereo not drawn)	Bead autofluor 17255, BoNT A protease inconclusive
C=CCNC(=O)C(=O)Nc1ccc(C)c(Cl)c1	none (no result: Anthrax LF prot, Bead autofluor, BoNT A protease, BoNT-F LC inh)
Cc1ccc(CC(CC(=O)O)C(=O)NCC23CC4CC(CC(C4)C2)C3)cc1 (stereo not drawn)	none
O=C(Nc1ccccc1OC(F)F)c1ccc(S(=O)(=O)N2CCCCC2)cc1	none (no result: Anthrax LF prot, Bead autofluor, BoNT A protease, BoNT-F LC inh)
NC(=O)c1nc(-c2cccs2)nc2c1[nH]c(=O)n2-c1ccccc1F	none (no result: Anthrax LF prot, Bead autofluor, BoNT A protease, BoNT-F LC inh)
Cc1ccc(S(=O)(=O)C(CCC(=O)N2CCOCC2)S(=O)(=O)c2ccc(C)cc2)cc1	Bead autofluor 16223
CC(C)(C)C1CCc2onc(C(=O)NC3CCCC3)c2C1 (stereo not drawn)	Bead autofluor 21049
Cn1cnc(S(=O)(=O)N(CCc2cccs2)C2CC2)c1	none (no result: Anthrax LF prot, Bead autofluor, BoNT A protease, BoNT-F LC inh)
CCN1CCN(Cc2ccc(O)c3ncccc23)CC1	PriA SSB inh 123 (no result: Anthrax LF prot, Bead autofluor, BoNT A protease, BoNT-F LC inh)
CC(=O)c1cccc(NC(=O)Cc2cccs2)c1	Bead autofluor 23709
O=C(CSc1nnc(-c2ccncc2)n1C1CCCCC1)Nc1cccc(O)c1	Bead autofluor 16523
CC1(C)C(c2ccccc2)=NC(c2ccc(F)cc2)N1O (stereo not drawn)	none
CCN(CC)c1ccc(Nc2nc(N3CCOCC3)c3ccccc3n2)cc1	Bead autofluor 20077
COc1ccc(-c2nc(CS(=O)(=O)CC(=O)NCCc3cc(OC)ccc3OC)c(C)o2)cc1	Bead autofluor 17109
Oc1ccc(CN2CCC(Cc3ccccc3)CC2)c2cccnc12	PriA SSB inh 62 (no result: Anthrax LF prot, Bead autofluor, BoNT A protease, BoNT-F LC inh)
COc1ccc(-c2nnn(CC(=O)N(CC(=O)NCCC(C)C)c3ccccc3)n2)cc1OC	Bead autofluor 21028
O=C(NC1CCN(Cc2ccc(Cl)cc2)CC1)c1cn(-c2ccccc2)nc1-c1cccnc1	Bead autofluor 21980
O=C(c1ccccc1)N1CCCc2cc(NS(=O)(=O)CCOc3ccccc3)ccc21	PriA SSB inh 35 (no result: Anthrax LF prot, Bead autofluor, BoNT A protease, BoNT-F LC inh)
COc1ccc(/C=N/N2CCN(Cc3ccc(C)cc3)CC2)cc1Br	BoNT-F LC inh 43 (no result: PriA SSB inh)
O=C(CSc1nnc(-c2ccc(O)cc2)n1Cc1ccco1)N1CCc2ccccc2C1	Bead autofluor 16322
COc1ccc(CNC(=O)CN2C(=O)C3CCCN3c3ncc(Cl)cc32)cc1 (stereo not drawn)	Bead autofluor 21975, BoNT A protease inconclusive
O=C(/C=C/c1ccc2c(c1)OCO2)Nc1nnc(SCC(=O)NCc2ccc(F)cc2)s1	none (no result: Anthrax LF prot, Bead autofluor, BoNT A protease, BoNT-F LC inh)
O=C(Nc1ccc(Nc2ccc(-n3cccn3)nn2)cc1)c1cc2ccccc2oc1=O	PriA SSB inh 56 (no result: Anthrax LF prot, Bead autofluor, BoNT A protease, BoNT-F LC inh)
CC12CCC(C(=O)NCc3ccccn3)(OC1=O)C2(C)C (stereo not drawn)	none
C(=C\c1ccccc1)/CSc1nnc(-c2ccccn2)n1Cc1ccco1	PriA SSB inh 68
Cc1cc(NS(=O)(=O)c2ccc(CC(C)C)cc2)no1	Bead autofluor 18585
O=C(NCCCN1CCC(Cc2ccccc2)CC1)C1CCN(S(=O)(=O)N2CCC3(CC2)OCCO3)CC1	none
CNC(=S)NCc1ccc2[nH]c(C)cc2c1	none
O=C(CCl)N1c2ccccc2Sc2ccc3ccccc3c21	none (no result: PriA SSB inh)
CCc1ccc(CSc2nccn2-c2ccccc2)cc1	PriA SSB inh 63
CC1CCN(C2=C(NS(=O)(=O)c3ccc(Br)cc3)C(=O)c3ccccc3C2=O)CC1	PriA SSB inh 70
COCCCNC(=O)CS(=O)(=O)Cc1nc(-c2cccc(OC)c2)oc1C	Bead autofluor 20516
Cc1ccccc1Cn1nnc2c1C(=O)c1ccccc1C2=O	Bead autofluor inconclusive
N#C/C(=C\c1cc(Cl)cc(Cl)c1O)C(=O)NC1CCCCC1	Bead autofluor 16628, BoNT A protease inconclusive (no result: PriA SSB inh)
O=C(O)CCc1nn2c3ccccc3n(CC(=O)c3ccccc3)c2nc1=O	Bead autofluor 22951
C=CCN=C(NC#N)SCc1ccccc1	none
Cc1nc(N=C(N)N(C)C)[nH]c(=O)c1C	none (no result: Anthrax LF prot, Bead autofluor, BoNT A protease, BoNT-F LC inh)
O=C(NCCCn1ccnc1)c1cc(C(=O)C2CCCCC2)c[nH]1	none
O=C(Nc1ccc(-n2nncc2-c2ccco2)cc1)c1cccc(F)c1	none
O=C(NCCN1CCCCC1)Nc1ccccc1	Bead autofluor 24890
Clc1ccc(-n2c(SC/C=C/c3ccccc3)nnc2-c2cccnc2)cc1	none
O=C(Nc1ccc2c(c1)OCO2)c1cc(-c2ccncc2)nc2ccccc12	none
O=C(CC1SC2=NCCN2C1=O)Nc1ccc(Cl)cc1 (stereo not drawn)	Bead autofluor 17758
Oc1oc(-c2ccccc2)nc1C=Nc1ccccc1	none
COc1ccc(OC)c(-n2c(CNC(=O)COc3ccccc3)nnc2SCC(=O)Nc2nc3ccccc3s2)c1	none (no result: Anthrax LF prot, Bead autofluor, BoNT A protease, BoNT-F LC inh)
O=S(=O)(c1cccc2nsnc12)N1CCCC1	none
O=C(Nc1ccc2oc(-c3ccccc3)nc2c1)c1ccc2c(c1)OCCO2	Bead autofluor 22968
Cc1ccc(S(=O)(=O)N2CCN(CC(O)c3ccco3)CC2)s1 (stereo not drawn)	none (no result: Anthrax LF prot, Bead autofluor, BoNT A protease, BoNT-F LC inh)
CC1(C)CC(=O)c2c(O)cc(OCc3ccc(Br)cc3)cc2O1	Bead autofluor 22502
CCOc1ccccc1C(=O)N1CCO[C@H](c2ccc(C(F)(F)F)cc2)C1	none (no result: Anthrax LF prot, Bead autofluor, BoNT A protease, BoNT-F LC inh)
CCOC(=O)c1c(C)c(C(=O)OCC)n(C)c1C	none
CCN(Cc1ccccc1)S(=O)(=O)c1ccc(C(=O)Nc2ccccc2S(C)(=O)=O)cc1	none (no result: Anthrax LF prot, Bead autofluor, BoNT A protease, BoNT-F LC inh)
